Test results taken from PubChem BioAssay (Tox21).
Results filed as inconclusive are left out. Values without a mark were called inactive. Calls of active or inactive are those of the source. Calls come from the whole dose curve; as a rule, active = well fitted cell-killing curve with a large enough effect in the repeat runs; inconclusive = weak or mixed curves; inactive = no such curve, though single readings can be large or run the other way.

assay: qHTS assay for identifying genotoxic compounds that show differential cytotoxicity against isogenic chicken DT40 cell lines with known DNA damage response pathways - Rad54/Ku70 mutant cell line (AID 743015); settings: DT40 Rad54/Ku70 mutant viability, CellTiter-Glo, 40 h; series mostly up to 66.8 µM; activity change, negative = cytotoxicity: at the top concentration; note: nearly all actives have a fitted effect of over 60% in size
Source text: National Center for Advancing Translational Sciences [NCATS]
NIH Chemical Genomics Center [NCGC]
U.S. Environmental Protection Agency [EPA]
National Institutes of Environmental Health Sciences [NIEHS]
National Toxicology Program [NTP]
U.S. Food and Drug Administration [FDA]
DNA repair pathways play a critical role in cellular homeostasis by repairing DNA damage induced by endogenous processes and xenobiotics. Isogenic chicken DT40 cell lines deficient in different DNA repair pathways can be used to identify genotoxic compounds and aid in characterizing the nature of the DNA damage induced. Two DNA repair-deficient cell lines with disrupted genes, Rad54/Ku70 or Rev3, were used to screen the Tox21 10K compound library. Possible genotoxicity was based on the presence of a significant increase in cytotoxicity in one or more of the DNA repair-deficient cell lines compared to that observed in the parental DNA repair-proficient cell line. CellTiter Glo viability assay (Promega, Madison, WI) was used to measure cell viability in these cells after compound treatment. This assay includes the data from the Rad54/Ku70 mutant cell line.
Tox21 Assay Protocol Summary:
300 DT40 mutant cells in 5 uL/well were dispensed into white, solid-bottom 1536-well plates using a Multidrop Combi (ThermoFisher Scientific, Waltham, MA) dispenser. After the assay plates were incubated at 37 C/5% CO2 for approximately 0.5 hour, 23 nL of compounds dissolved in DMSO, positive controls or DMSO only was transferred into the assay plate by a pintool work station (Kalypsys, San Diego, CA). The assay plates were incubated at 37 C/5% CO2 for 40 hours. After 5 uL per well of CellTiter-Glo reagent was added into each well of the assay plates, the plates were incubated for 30 min at room temperature and the luminescence intensity of the plates was measured using a ViewLux (PerkinElmer, Shelton, CT) plate reader.
% is set by controls: 0 for no effect and ±100 for the full control effect; potency is the fitted concentration of half-maximal effect.

| SMILES | activity change, negative = cytotoxicity | Potency |
| --- | --- | --- |
| O=P(O)(O)OC(Cn1cncn1)(Cn1cncn1)c1ccc(F)cc1F | 3.39% | – |
| OC[C@@H](O)C(O)[C@H](O)CO | 7.02% | – |
| CO[C@H]1C[C@@H]2CC[C@@H](C)[C@@](O)(O2)C(=O)C(=O)N2CCCC[C@H]2C(=O)O[C@H]([C@H](C)C[C@@H]2CC[C@@H](OC(=O)C(C)(CO)CO)[C@H](OC)C2)CC(=O)[C@H](C)/C=C(\C)[C@@H](O)[C@@H](OC)C(=O)[C@H](C)C[C@H](C)/C=C/C=C/C=C/1C | -1.21% | – |
| CCCCC/C=C\C/C=C\C/C=C\CCCCC(=O)O | 8.41% | – |
| C#CCC(Cc1cnc2nc(N)nc(N)c2n1)c1ccc(C(=O)N[C@@H](CCC(=O)O)C(=O)O)cc1 (stereo not given in full) | – | 0.0237 µM (active) |
| Cc1cc(C(=O)NNCc2ccccc2)no1 | 9.58% [at 30.7 µM] | – |
| OCCN1CCN(CC/C=C2/c3ccccc3Sc3ccc(Cl)cc32)CC1 | – | 11.4 µM (active) |
| CC(C)(C)NC[C@H](O)COc1ccccc1C1CCCC1 | – | 10.1 µM (active) |
| COc1ccc2c(c1)OC(C)(C)C(c1ccccc1)C2c1ccc(OCCN2CCCC2)cc1 (stereo not given) | – | 5.96 µM (active) |
| O=C(OCc1ccccc1)c1cccnc1 | – | 6.68 µM (active) |
| CC(=O)Nc1c(I)c(C(=O)N[C@H]2C(O)O[C@H](CO)[C@@H](O)[C@@H]2O)c(I)c(N(C)C(C)=O)c1I (stereo not given in full) | 8.46% [at 30.7 µM] | – |
| CC(=O)O[C@H]1C[C@@H]2CC[C@@H]3[C@H](CC[C@@]4(C)[C@H]3C[C@H](N3CC[N+](C)(C)CC3)[C@@H]4OC(C)=O)[C@@]2(C)C[C@@H]1N1CC[N+](C)(C)CC1 | 8.99% | – |
| CN1CCN(C2=Nc3ccccc3Cc3ccccc32)CC1 | – | 29.8 µM (active) |
| COc1cc([C@@H]2c3cc4c(cc3C(O[C@@H]3O[C@@H]5COC(c6cccs6)O[C@H]5[C@H](O)[C@H]3O)C3COC(=O)[C@@H]32)OCO4)cc(OC)c1O (stereo not given in full) | – | 0.0011 µM (active) |
| CCN(CC)CCOc1ccc2nc(N(C)C)sc2c1 | – | 2.11 µM (active) |
| Clc1cc(Cl)c(OCC#CI)cc1Cl | – | 2.66 µM (active) |
| CCC(=O)OCC(=O)[C@@]1(OC(=O)CC)[C@@H](C)C[C@H]2[C@@H]3CCC4=CC(=O)C=C[C@]4(C)[C@@]3(Cl)[C@@H](O)C[C@@]21C | – | 13.3 µM (active) |
| Clc1ccc(COC(Cn2ccnc2)c2ccc(Cl)cc2Cl)c(Cl)c1 (stereo not given) | – | 10.1 µM (active) |
| NCCC(=O)[N-][C@@H](Cc1cnc[nH]1)C(=O)O.[Zn] | 3.63% | – |
| CCC(=O)c1ccc2c(c1)N(CCCN1CCN(CCO)CC1)c1ccccc1S2 | – | 4.22 µM (active) |

| SMILES | activity change, negative = cytotoxicity | Potency |
| --- | --- | --- |
| NC(N)=NCC1COc2ccccc2O1 (stereo not given) | -15.5% | – |
| Cc1c(Cl)cccc1Nc1ncccc1C(=O)O | -4.37% | – |
| O=C(Cc1cccs1)N[C@@H]1C(=O)N2C(C(=O)[O-])=C(C[n+]3ccccc3)CS[C@H]12 | 0.805% | – |
| c1ccc2c(CCC3CCNCC3)c[nH]c2c1 | – | 26.6 µM (active) |
| CCCCCCCCCCCCCCCCCC(=O)[O][Al] | 7.86% | – |
| CCCOc1ccc2nc(NC(=O)OC)sc2c1 | – | 3.35 µM (active) |
| O=C(O)[C@@H](O)[C@H](O)[C@H](O)[C@@H](O)C(=O)O (tested in a mixture with another compound) | -0.113% | – |
| Cc1c(N)nc(C(CC(N)=O)NCC(N)C(N)=O)nc1C(=O)NC(C(=O)NC(C)C(O)C(C)C(=O)NC(C(=O)NCCc1nc(-c2nc(C(=O)NCCCN[C@@H](C)c3ccccc3)cs2)cs1)C(C)O)C(O[C@@H]1O[C@@H](CO)[C@@H](O)[C@H](O)[C@@H]1O[C@H]1O[C@H](CO)[C@@H](O)[C@H](OC(N)=O)[C@@H]1O)c1cnc[nH]1 (stereo not given in full) | – | 0.0531 µM (active) |
| CCC(=O)NS(=O)(=O)c1ccc(-c2c(-c3ccccc3)noc2C)cc1 | 1.46% | – |
| CN(CCO)CC(O)Cn1cnc2c1c(=O)n(C)c(=O)n2C (stereo not given) (tested in a mixture with another compound) | 7.69% | – |
| O.O=C([O-])CC([S-])C(=O)[O-].[Au+].[Na+].[Na+] (stereo not given) | 9.3% | – |
| C=CCSSSCC=C | 3.75% | – |
| CN1C(=O)CN2CCc3ccccc3C2c2cc(Cl)ccc21 (stereo not given) | -1.3% | – |
| CCCCCCCCCCCCCCCCCC(=O)OCCO | 0.0851% | – |
| CCN(CC)CCC(=O)N1c2ccccc2Sc2ccc(Cl)cc21 | – | 11.9 µM (active) |
| Oc1cc(O)cc(O)c1 | -0.163% | – |
| CCOC(=O)COc1ccc2c(C)c(CCN(CC)CC)c(=O)oc2c1 | 5.21% | – |
| CO[C@H]1C=CO[C@@]2(C)Oc3c(C)c(O)c4c(O)c(c5c(nc6cc(C)ccn65)c4c3C2=O)NC(=O)/C(C)=C\C=C[C@H](C)[C@H](O)[C@@H](C)[C@@H](O)[C@@H](C)[C@H](OC(C)=O)[C@@H]1C | – | 29.8 µM (active) |
| Nc1nc2c(c(=O)[nH]1)N(C=O)C(CNc1ccc(C(=O)N[C@@H](CCC(=O)O)C(=O)O)cc1)CN2 (stereo not given in full) | 4.92% [at 30.7 µM] | – |
| CN(C)CCOc1ccccc1Cc1ccccc1 (tested in a mixture with another compound) | – | 29.8 µM (active) |
